Assay results from PubChem BioAssay.
Unmarked numbers belong to inactive results. Entries that show only a call come without a potency. For part of these data: Potency and affinity values are given separately. Calls of active or inactive are those of the source. Unless noted, no rule for the calls is given here.

What was measured:
[1] = antimalarial activity against Dd2 strain (AID 2302;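 active = growth inhibition above 50% at the single 2 µM test dose, taken to imply half-maximal potency below 2 µM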); settings: P. falciparum Dd2 in RBCs, LDH growth readout, 72 h; at 2 µM; stronger effect = higher value
[2] = human hepatoma cell viability loss – ATP luminescence, cytotoxicity control for P. falciparum antimalarial project, primary screen (AID 2303;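 active = inhibition above 50%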); settings: HepG2 viability, 24-48 h, at 10 µM, stronger effect = higher value
[3] = target: L-lactate dehydrogenase (Plasmodium falciparum (isolate CDC / Honduras)) (UniProt Q27743); assay: PfLDH activity inhibition – cell lysate, 3D7 strain, counter-screen for P. falciparum growth inhibition project (AID 2304); settings: P. falciparum 3D7 crude extract, LDH APAD/NBT absorbance; at 2 µM; stronger effect = higher value
Sequence of L-lactate dehydrogenase (Plasmodium falciparum (isolate CDC / Honduras)) (Q27743 whole entry, looked up): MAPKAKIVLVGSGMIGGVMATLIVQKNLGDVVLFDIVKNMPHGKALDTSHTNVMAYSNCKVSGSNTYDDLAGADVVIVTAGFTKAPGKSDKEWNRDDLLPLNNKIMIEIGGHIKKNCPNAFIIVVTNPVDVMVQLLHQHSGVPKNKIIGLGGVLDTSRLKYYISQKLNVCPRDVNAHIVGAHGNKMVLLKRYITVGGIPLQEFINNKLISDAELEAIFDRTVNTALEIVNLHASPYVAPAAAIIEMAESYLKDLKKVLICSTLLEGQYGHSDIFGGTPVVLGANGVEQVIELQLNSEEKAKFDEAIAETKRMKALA

[4] = inhibition of 3D7 malaria parasite growth – strain 3D7 (AID 2306); settings: P. falciparum 3D7 erythrocytic growth, LDH absorbance, 72 h; at 2 µM; stronger effect = higher value
[5] = target: Calcium-dependent protein kinase 1 (Plasmodium falciparum (isolate 3D7)) (UniProt P62344); assay: PfCDPK1 kinase inhibitors, biochemical, TCAMS library (AID 1159585; cut-off not given, nearly all actives have IC50 up to about 0.98 µM;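 also: inhibitors leave more ATP so luminescence rises with inhibition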); settings: recombinant PfCDPK1, Kinase-Glo ATP depletion luminescence
Sequence of Calcium-dependent protein kinase 1 (Plasmodium falciparum (isolate 3D7)) (P62344 whole entry, looked up): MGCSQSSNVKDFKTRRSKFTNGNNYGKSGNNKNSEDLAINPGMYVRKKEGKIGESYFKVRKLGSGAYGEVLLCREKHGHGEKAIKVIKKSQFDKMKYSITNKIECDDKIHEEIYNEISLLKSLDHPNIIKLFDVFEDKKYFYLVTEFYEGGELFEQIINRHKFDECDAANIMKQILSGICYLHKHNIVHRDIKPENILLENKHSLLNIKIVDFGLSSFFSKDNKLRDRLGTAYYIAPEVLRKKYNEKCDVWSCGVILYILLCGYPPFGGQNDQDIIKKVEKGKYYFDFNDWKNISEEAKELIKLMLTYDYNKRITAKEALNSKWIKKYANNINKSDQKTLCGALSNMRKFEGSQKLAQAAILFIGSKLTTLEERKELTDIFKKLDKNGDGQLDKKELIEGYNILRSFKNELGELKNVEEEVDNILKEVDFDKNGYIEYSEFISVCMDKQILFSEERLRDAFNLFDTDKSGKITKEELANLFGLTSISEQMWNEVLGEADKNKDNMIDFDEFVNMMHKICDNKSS

[6] = target: Plasmodium falciparum protein kinase 6 (PK6, PF3D7_1337100) (UniProt Q8IDW1); assay: PfPK6 kinase inhibitors, biochemical, TCAMS library (AID 1159586); settings: recombinant PfPK6, Kinase-Glo ATP depletion luminescence
Sequence of Plasmodium falciparum protein kinase 6 (PK6, PF3D7_1337100) (Q8IDW1 1-305): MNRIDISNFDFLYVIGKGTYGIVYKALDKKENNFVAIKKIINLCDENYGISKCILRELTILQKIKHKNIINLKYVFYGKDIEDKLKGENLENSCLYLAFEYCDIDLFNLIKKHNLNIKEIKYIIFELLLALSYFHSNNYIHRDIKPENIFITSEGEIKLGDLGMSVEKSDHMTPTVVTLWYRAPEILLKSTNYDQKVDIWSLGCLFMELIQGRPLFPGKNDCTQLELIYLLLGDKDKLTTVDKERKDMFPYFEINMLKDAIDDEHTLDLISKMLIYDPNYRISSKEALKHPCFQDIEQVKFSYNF

[7] = target: Protein kinase 7 (PK7), Plasmodium falciparum 3D7 (PF3D7_0213400) (UniProt Q7YTF7); assay: inhibition of Plasmodium PK7 catalytic activity – biochemical, TCAMS antimalarial set, Kinase-Glo luminescence (AID 1159587); settings: recombinant PfPK7, Kinase-Glo ATP depletion luminescence
Sequence of Protein kinase 7 (PK7), Plasmodium falciparum 3D7 (PF3D7_0213400) (Q7YTF7 1-343): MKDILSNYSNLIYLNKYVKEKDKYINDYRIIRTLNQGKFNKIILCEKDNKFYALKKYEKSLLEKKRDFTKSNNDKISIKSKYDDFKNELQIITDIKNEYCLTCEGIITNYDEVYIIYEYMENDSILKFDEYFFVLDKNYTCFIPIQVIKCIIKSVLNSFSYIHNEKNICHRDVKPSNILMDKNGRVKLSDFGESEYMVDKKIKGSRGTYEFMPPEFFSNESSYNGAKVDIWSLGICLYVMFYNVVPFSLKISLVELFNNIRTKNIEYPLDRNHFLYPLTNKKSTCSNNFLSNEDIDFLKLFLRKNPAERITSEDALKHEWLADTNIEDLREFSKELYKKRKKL

[8] = target: Calcium-dependent protein kinase 4 (Plasmodium falciparum (isolate 3D7)) (UniProt Q8IBS5); assay: PfCDPK4 kinase inhibitors, biochemical, TCAMS library (AID 1159588; cut-off not given, nearly all actives have IC50 up to about 0.91 µM); settings: recombinant PfCDPK4, Kinase-Glo ATP depletion luminescence
Sequence of Calcium-dependent protein kinase 4 (Plasmodium falciparum (isolate 3D7)) (Q8IBS5 whole entry, looked up): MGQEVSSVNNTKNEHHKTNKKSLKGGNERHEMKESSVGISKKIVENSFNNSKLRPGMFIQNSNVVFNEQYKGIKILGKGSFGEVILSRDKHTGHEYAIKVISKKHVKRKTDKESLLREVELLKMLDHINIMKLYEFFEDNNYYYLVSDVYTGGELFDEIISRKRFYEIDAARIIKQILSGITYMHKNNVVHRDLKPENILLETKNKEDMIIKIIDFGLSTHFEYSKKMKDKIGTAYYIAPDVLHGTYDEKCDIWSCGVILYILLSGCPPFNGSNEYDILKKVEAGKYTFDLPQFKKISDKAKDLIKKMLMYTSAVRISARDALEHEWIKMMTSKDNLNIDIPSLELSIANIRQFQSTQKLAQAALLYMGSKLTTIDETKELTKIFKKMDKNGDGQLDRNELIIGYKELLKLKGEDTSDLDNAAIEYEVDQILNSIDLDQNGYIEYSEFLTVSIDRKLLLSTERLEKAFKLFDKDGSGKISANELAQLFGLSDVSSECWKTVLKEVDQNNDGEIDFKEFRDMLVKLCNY

| Compound | growth inhibition [1] | inhibition [2] | inhibition [3] | growth inhibition [4] | outcome [5] | outcome [6] | outcome [7] | outcome [8] |
| --- | --- | --- | --- | --- | --- | --- | --- | --- |
| O=C(Nc1ccc(Cl)cc1)Nc1cccc(-c2ccc(-c3nc4ccccc4[nH]3)cc2)c1 | 6% | 19% | -3% | 87% (active) | inactive | inactive | inactive | inactive |
| Cc1cc(F)ccc1Nc1nc(N(C)c2ccccc2)c2cc(OCCCN(C)C)ccc2n1 | 49% | 31% | 4% | 100% (active) | inactive | inactive | inactive | inactive |
| C=CCOC(=O)N1CCC(CNCc2cccc(-c3ccc(-c4nc5ccccc5[nH]4)s3)c2)C1 (stereo unspecified) | 63% (active) | 9% | 0% | 99% (active) | inactive | inactive | inactive | inactive |
| N#Cc1ccc(N2CCN(Cc3cccc(-c4ccc(-c5nc6ccccc6[nH]5)cc4)c3)CC2)nc1 | 40% | 45% | -1% | 89% (active) | inactive | inactive | inactive | inactive |
| Cc1cc(NCCCN2CCCC2=O)n2c(nc3ccccc32)c1C#N | 48% | 4% | -1% | 93% (active) | inactive | inactive | inactive | inactive |
| O=C(Nc1ccc2c(c1)CCN2C1CCN(Cc2csc3ccccc23)C1)c1ccco1 (stereo unspecified) | 95% (active) | -5% | -2% | 95% (active) | inactive | inactive | inactive | inactive |
| Oc1cc(Nc2ccnc3ccc(I)cc23)c(F)cc1Cl | 13% | 20% | 0% | 95% (active) | inactive | inactive | inactive | inactive |
| COc1ccccc1N1CCN(C(C(=O)NCc2ccc3c(c2)OCO3)c2ccc(C)cc2)CC1 (stereo unspecified) | 81% (active) | 1% | 2% | 85% (active) | inactive | inactive | inactive | inactive |
| Cc1ccc(NC(=O)c2ccc(CN3CCCN(Cc4cccc(Cl)c4)CC3)cc2)cc1C | 18% | 41% | 2% | 84% (active) | inactive | inactive | inactive | inactive |
| CCN(CC)CCCC(C)Nc1cc(C=Cc2ccccc2Cl)nc2cc(Cl)ccc12 (stereo unspecified) | 77% (active) | 0% | -2% | 99% (active) | inactive | inactive | inactive | inactive |
| Fc1ccc(Nc2ccnc3cc(I)ccc23)c(Cl)c1 | 24% | 35% | 1% | 95% (active) | inactive | inactive | inactive | inactive |
| Cc1ccccc1C1CCN(c2ncc(C(=O)NC3CC3)cc2Cl)CC1 | 96% (active) | 22% | -1% | 96% (active) | inactive | inactive | inactive | inactive |
| COc1ccc(Cn2cncc2CN(CCC(C)C)C(=O)c2ccc(Cl)nc2Cl)cc1 | 61% (active) | 19% | -1% | 87% (active) | inactive | inactive | inactive | inactive |
| CCCc1cc(OC)c(CC2c3cc(O)c(Cl)cc3CCN2C)cc1OC (stereo unspecified) | 99% (active) | 19% | -5% | 100% (active) | inactive | inactive | inactive | inactive |
| O=C(Nc1ccc2c(c1)CCC2)c1nc(N2CCN(c3ccncc3)CC2)ccc1Cl | 97% (active) | 55% (active) | -1% | 101% (active) | inactive | inactive | inactive | inactive |
| O=C(/C=C/c1ccc(Cl)c(Cl)c1)N1CCC(CN2CCC(Cc3c[nH]c4ccccc34)CC2)CC1 | 13% | 24% | 1% | 98% (active) | inactive | inactive | inactive | inactive |
| COc1cc(CNCCCCCCNCc2cc(OC)c(OC)c3ccccc23)c2ccccc2c1OC | 100% (active) | 100% (active) | -1% | 100% (active) | inactive | inactive | inactive | inactive |
| Cc1cc(N(CCCN(C)C)Cc2cc(F)cc(F)c2)nc(Nc2ccc(Cl)cc2)n1 | 97% (active) | 37% | -2% | 99% (active) | inactive | inactive | inactive | inactive |
| NC(N)=Nc1nc(-c2cccc(NC(=O)C(F)(F)F)c2)cs1 | 24% | -4% | -2% | 94% (active) | inactive | inactive | inactive | inactive |
| CCN(CC)CCNc1ccnc2[nH]c3ccc(I)cc3c12 | 95% (active) | 14% | -1% | 100% (active) | inactive | inactive | inactive | inactive |
| CN(C)C(CNC(=O)c1cc(-c2ccncc2)c(-c2ccc(NC(=O)Nc3cccc(F)c3)cc2)o1)c1ccccc1 (stereo unspecified) | 99% (active) | 11% | 3% | 100% (active) | inactive | inactive | inactive | inactive |

| Compound | growth inhibition [1] | inhibition [2] | inhibition [3] | growth inhibition [4] | outcome [5] | outcome [6] | outcome [7] | outcome [8] |
| --- | --- | --- | --- | --- | --- | --- | --- | --- |
| O=c1cc(NCCCNCc2cccc(C(F)(F)F)c2Cl)[nH]c2ccccc12 | 24% | 0% | -2% | 94% (active) | inactive | inactive | inactive | inactive |
| CCCCCCCN(Cc1ccc(OC(C)(C)C(=O)OCC)cc1)C(=O)Nc1ccccc1OCC | 94% (active) | -5% | -3% | 93% (active) | inactive | inactive | inactive | inactive |
| CCOc1ccc2nc3cc([N+](=O)[O-])ccc3c(N)c2c1 | 100% (active) | 67% (active) | 3% | 99% (active) | inactive | inactive | inactive | inactive |
| CCN(CCNC(=O)C1CCN(c2cc(-c3cccc(C)c3)ncn2)CC1)Cc1ccccc1 | 72% (active) | 24% | 2% | 83% (active) | inactive | inactive | inactive | inactive |
| Cc1ccccc1C(=O)NC(NC(=S)Nc1ccc([N+](=O)[O-])cc1)C(Cl)(Cl)Cl (stereo unspecified) | 39% | -7% | 0% | 101% (active) | inactive | inactive | inactive | inactive |
| Oc1ccc(Br)cc1-c1nc2ccc(Cl)cc2nc1-c1cc(Br)ccc1O | 64% (active) | -4% | 5% | 100% (active) | inactive | inactive | inactive | inactive |
| Cc1ccc2nc(C)cc(NN=Cc3ccc([N+](=O)[O-])o3)c2c1 | 99% (active) | 15% | -4% | 101% (active) | inactive | inactive | inactive | inactive |
| C=Cc1cc(NC(=O)N2CCc3cc(OC)c(C(F)(F)F)cc32)cc(-c2cccnc2)c1 | 20% | 7% | -2% | 92% (active) | inactive | inactive | inactive | inactive |
| CCN1CCN(c2ccc(Nc3ccnc4ccc(Br)cc34)cc2)CC1 | 86% (active) | 37% | 2% | 98% (active) | inactive | inactive | inactive | inactive |
| CCc1nn2c(Nc3ccncc3)cc(C)nc2c1-c1ccccc1 | 98% (active) | 4% | 0% | 100% (active) | inactive | inactive | inactive | inactive |
| COCCNCc1ccc(-c2ccccc2CNC2CCN(Cc3ccccc3)CC2)cc1 | 28% | 17% | -1% | 97% (active) | inactive | inactive | inactive | inactive |
| CCCc1cc(N2CCC(N3CCCC3)CC2)nc(Nc2ccc(Cl)cc2)n1 | 9% | 29% | -2% | 96% (active) | inactive | inactive | inactive | inactive |
| O=C(Nc1ccc(-c2cccc(-c3nc4ccc(C(F)(F)F)cc4[nH]3)c2)cc1)c1csnn1 | 25% | 42% | -2% | 98% (active) | inactive | inactive | inactive | inactive |
| COCCNCc1ccc(-c2cccc(CNc3ccc(OC)cc3)c2)cc1 | 2% | 16% | -1% | 94% (active) | inactive | inactive | inactive | inactive |
| CC(=O)Nc1cccc(C(=O)Nc2cccc(-c3cccc(-c4nc5ccc(F)cc5[nH]4)c3)c2)c1 | 44% | 51% (active) | -5% | 101% (active) | inactive | inactive | inactive | inactive |
| Nc1c2c(nc3ccc(NC(=O)CCCCCCc4ccccc4)cc13)CCCC2 | 90% (active) | 100% (active) | 4% | 100% (active) | inactive | inactive | inactive | inactive |
| Cc1cnc(NCCc2ccc(F)cc2)nc1NCCC(=O)Nc1ccccc1 | 17% | 3% | 6% | 89% (active) | inactive | inactive | inactive | inactive |
| Cc1cc(O)c(C(C)C)cc1C1(c2cc(C(C)C)c(O)cc2C)OC(=O)c2ccccc21 | 18% | 8% | -3% | 95% (active) | inactive | inactive | inactive | inactive |
| Cc1ccc(-c2nc3cc(NC(=O)c4ccc([N+](=O)[O-])o4)ccc3o2)cc1Cl | 97% (active) | 24% | -3% | 102% (active) | inactive | inactive | inactive | inactive |
| Cc1cccc2[nH]c(-c3cccc(-c4cccc(NC(=O)Nc5ccc(Cl)cc5)c4)c3)nc12 | 94% (active) | 23% | -2% | 100% (active) | inactive | inactive | inactive | inactive |
| O=[N+]([O-])c1cccc(CNCC2CCC(CNCc3cccc([N+](=O)[O-])c3)CC2)c1 (stereo unspecified) | 76% (active) | 39% | -1% | 100% (active) | inactive | inactive | inactive | inactive |
